Test results as given in PubChem BioAssay (NCATS).
Inconclusive results are not listed. The source made the active and inactive calls. Unless noted, calls follow the shape of the dose curve; as a rule, active = well fitted cell-killing curve with a large enough effect; inconclusive = small, poorly fitted or top-dose-only effect, or effect the other way; inactive = no such curve, though single readings can be large or run the other way.

Assays:
[1] = Quantitative High-Throughput drug screen in 47 multiple myeloma cell lines against the NCATS MIPE library collection: KMS28PE_JCRB cell viability assay (AID 1918983); also: nearly all actives have a fitted effect of over 35% in size
In short: (§1)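 Plated at 500 cells per well, myeloma lines received MIPE 4.0 compounds by pin tool. Following 48 h culture at 37 °C, CellTiter-Glo luminescence gave viability relative to DMSO and media-only controls.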

[2] = Quantitative High-Throughput drug screen in 47 multiple myeloma cell lines against the NCATS MIPE library collection: L363_DSMZ cell viability assay (AID 1918984); also: nearly all actives have a fitted effect of over 40% in size
In short: as §1

[3] = Quantitative High-Throughput drug screen in 47 multiple myeloma cell lines against the NCATS MIPE library collection: KMS34_JCRB cell viability assay (AID 1918985); also: nearly all actives have a fitted effect of over 40% in size
In short: as §1

[4] = Quantitative High-Throughput drug screen in 47 multiple myeloma cell lines against the NCATS MIPE library collection: OCIMY7_PLB cell viability assay (AID 1918987); also: nearly all actives have a fitted effect of over 65% in size
In short: as §1

[5] = Quantitative High-Throughput drug screen in 47 multiple myeloma cell lines against the NCATS MIPE library collection: OCIMY5_PLB cell viability assay (AID 1918988); also: nearly all actives have a fitted effect of over 65% in size
In short: as §1

[6] = Quantitative High-Throughput drug screen in 47 multiple myeloma cell lines against the NCATS MIPE library collection: OPM1_PLB cell viability assay (AID 1918989); also: nearly all actives have a fitted effect of over 40% in size
In short: as §1

[7] = Quantitative High-Throughput drug screen in 47 multiple myeloma cell lines against the NCATS MIPE library collection: SKMM1_PLB cell viability assay (AID 1919863); conditions: SKMM1 myeloma viability, CellTiter-Glo ATP, 48 h; viability: stronger effect = lower value; also: nearly all actives have a fitted effect of over 35% in size
In short: as §1

[8] = Quantitative High-Throughput drug screen in 47 multiple myeloma cell lines against the NCATS MIPE library collection: U266_ATCC cell viability assay (AID 1919864); also: nearly all actives have a fitted effect of over 35% in size
In short: as §1

[9] = Quantitative High-Throughput drug screen in 47 multiple myeloma cell lines against the NCATS MIPE library collection: XG6_PLB cell viability assay (AID 1919865); also: nearly all actives have a fitted effect of over 40% in size
In short: as §1

[10] = Quantitative High-Throughput drug screen in 47 multiple myeloma cell lines against the NCATS MIPE library collection: VP6_DJ cell viability assay (AID 1919867); also: nearly all actives have a fitted effect of over 40% in size
In short: as §1

[11] = Quantitative High-Throughput drug screen in 47 multiple myeloma cell lines against the NCATS MIPE library collection: UTMC2_PLB cell viability assay (AID 1919868); conditions: CellTiter-Glo ATP luminescence, 48 h; viability (% of DMSO control): at 45.8 µM (top of the series) unless noted; also: nearly all actives have a fitted effect of over 55% in size
In short: as §1

[12] = Quantitative High-Throughput drug screen in 47 multiple myeloma cell lines against the NCATS MIPE library collection: PE2_PLB cell viability assay (AID 1919869); also: nearly all actives have a fitted effect of over 35% in size
In short: as §1

[13] = Quantitative High-Throughput drug screen in 47 multiple myeloma cell lines against the NCATS MIPE library collection: PCM6_Riken cell viability assay (AID 1919870); also: nearly all actives have a fitted effect of over 30% in size
In short: as §1

[14] = Quantitative High-Throughput drug screen in 47 multiple myeloma cell lines against the NCATS MIPE library collection: RPMI8226_ATCC cell viability assay (AID 1919871); also: nearly all actives have a fitted effect of over 30% in size
In short: as §1

[15] = Quantitative High-Throughput drug screen in 47 multiple myeloma cell lines against the NCATS MIPE library collection: KMS11_JCRBsus cell viability assay (AID 1919873); also: nearly all actives have a fitted effect of over 50% in size
In short: as §1

[16] = Quantitative High-Throughput drug screen in 47 multiple myeloma cell lines against the NCATS MIPE library collection: KMS28BM_JCRB cell viability assay (AID 1919874); also: nearly all actives have a fitted effect of over 35% in size
In short: as §1

[17] = qHTS drug screen for cell cycle checkpoint inhibitors in PARPi-resistant BRCA-mutant ovarian cancer cell lines. (AID 1963452; calls by dose curve); conditions: PEO1/OlaR viability, CellTiter-Glo luminescence, 96 h; for Z-AUC: stronger effect = lower value
In short: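 PEO1, PEO4 and PEO1/OlaR ovarian cancer cells, 600 per well, exposed 96 h at 37C to a dilution series. Viability read by CellTiter-Glo luminescence, normalized to DMSO and empty wells; activity summarized as Z-AUC.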

[18] = Quantitative High-Throughput drug screen in 47 multiple myeloma cell lines against the NCATS MIPE library collection: XG1_PLB cell viability assay (AID 1919866); also: nearly all actives have a fitted effect of over 35% in size
In short: as §1

[19] = Quantitative High-Throughput drug screen in 47 multiple myeloma cell lines against the NCATS MIPE library collection: OPM2_DSMZ cell viability assay (AID 1919872); also: nearly all actives have a fitted effect of over 30% in size
In short: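 Inhibition of cell viability is measured here. Each line was plated at 500 cells per well, treated with MIPE 4.0 drugs, kept 48 hours at 37C, then assayed for ATP content by CellTiter-Glo luminescence.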

[20] = qHTS for identification of novel therapeutic agents for treatment of microphthalmiaassociated transcription factor (MiT) renal cell carcinoma (RCC) (AID 1963991; calls by dose curve;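 as to z-score: curves scaled with 100% = DMSO viability and 0% = empty wells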); conditions: CellTiter-Glo, 48 h; for z-score: stronger effect = lower value
In short: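 UOK109/UOK124/UOK145 (TFE3 fusions, three partners); 500 cells/well; MIPE v4.0, 1912 cpds, 11 conc.; 48 h, 37 C; CellTiter-Glo, 15 min RT; lum. Norm.: DMSO 100%, empty 0%.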

[21] = measured here: PEO1 parental Z-AUC
Potency is read from the fitted curve at half-maximal effect.

Cc1ccc(C(=O)Nc2ccc(CN3CCN(C)CC3)c(C(F)(F)F)c2)cc1C#Cc1cnc2cccnn12
inactive: Z-AUC [17] -2.19
-0.606: Z-AUC ([17]; measured here: PEO4 Z-AUC)
-1.43: Z-AUC [17, 21]
active: Potency [1] 5900 nM | Potency [2] 833 nM | Potency [3] 3320 nM | Potency [4] 264 nM | Potency [5] 1480 nM | Potency [6] 590 nM | Potency [7] 5900 nM | Potency [8] 14800 nM | Potency [9] 662 nM | Potency [10] 1320 nM | Potency [11] 590 nM | Potency [12] 935 nM | Potency [13] 1180 nM | Potency [14] 11800 nM | Potency [15] 1480 nM | Potency [16] 7430 nM

Cc1ccc(C(N)=O)cc1Nc1nccc(-c2cn(C(C)C)c3cnccc23)n1
active: Potency [1] 13200 nM | Potency [2] 2640 nM | Potency [3] 6620 nM | Potency [4] 935 nM | Potency [5] 7430 nM | Potency [6] 7430 nM | Potency [7] 16600 nM | Potency [8] 8330 nM | Potency [9] 2640 nM | Potency [18] 3720 nM | Potency [10] 2350 nM | Potency [11] 6620 nM | Potency [12] 3720 nM | Potency [13] 2090 nM | Potency [14] 16600 nM | Potency [19] 14800 nM | Potency [15] 4690 nM | Potency [16] 5900 nM
-1.25: Z-AUC ([17]; measured here: PEO4 Z-AUC)
inactive: Z-AUC [17] -1.23
-1.45: Z-AUC [17, 21]

C#Cc1cccc(Nc2ncnc3cc(OC)c(OCCCCCCC(=O)NO)cc23)c1
-1.32: Z-AUC ([17]; measured here: PEO4 Z-AUC)
-1.22: Z-AUC [17, 21]
active: Potency [1] 118 nM | Potency [2] 52.6 nM | Potency [3] 1050 nM | Potency [4] 148 nM | Potency [5] 5.3 nM | Potency [6] 264 nM | Potency [7] 418 nM | Potency [8] 105 nM | Potency [18] 74.3 nM | Potency [10] 296 nM | Potency [11] 18.7 nM | Potency [13] 187 nM | Potency [14] 1870 nM | Potency [19] 1480 nM | Potency [16] 33.2 nM | Potency [17] 616 nM

NC1(Cc2ccc(Cl)cc2)CCN(c2ncnc3[nH]ccc23)CC1
-1.02: Z-AUC [17, 21]
inactive: Z-AUC [17] -0.805
-1.03: Z-AUC ([17]; measured here: PEO4 Z-AUC)
active: Potency [1] 5260 nM | Potency [2] 1870 nM | Potency [3] 7430 nM | Potency [4] 5900 nM | Potency [5] 9350 nM | Potency [6] 1480 nM | Potency [8] 20900 nM | Potency [9] 13200 nM | Potency [18] 3720 nM | Potency [10] 3720 nM | Potency [11] 264 nM | Potency [12] 7430 nM | Potency [13] 5900 nM | Potency [19] 18700 nM | Potency [15] 10500 nM

O=C(Nc1ncc(-c2cc(C(F)F)nn2-c2c(Cl)cccc2Cl)s1)C1CC1
-1.27: z-score ([20]; TFE3-RCC viability, measured here: UOK145 Z-AUC)
inactive: Z-AUC [17] -1.34
active: Potency [1] 935 nM | Potency [2] 235 nM | Potency [3] 264 nM | Potency [4] 166 nM | Potency [5] 296 nM | Potency [6] 418 nM | Potency [7] 332 nM | Potency [8] 2960 nM | Potency [9] 187 nM | Potency [18] 105 nM | Potency [10] 418 nM | Potency [11] 526 nM | Potency [12] 590 nM | Potency [13] 662 nM | Potency [14] 1660 nM | Potency [15] 187 nM | Potency ([20]; TFE3-RCC UOK109 viability, active = Z-AUC below -0.8 in all three lines) 935 nM
-1.31: Z-AUC ([17]; measured here: PEO4 Z-AUC)
-1.43: z-score ([20]; TFE3-RCC viability, measured here: UOK124 Z-AUC)
-1.49: Z-AUC [17, 21]
-1.06: z-score ([20]; TFE3-RCC UOK109 viability, measured here: UOK109 Z-AUC)

CNC(=O)c1c(F)cccc1Nc1nc(Nc2cc3c(cc2OC)CCN3C(=O)CN(C)C)nc2[nH]ccc12
active: Potency [1] 132 nM | Potency [3] 8330 nM | Potency [4] 105 nM | Potency [5] 1660 nM | Potency [6] 7430 nM | Potency [7] 10500 nM | Potency [8] 3320 nM | Potency [9] 2350 nM | Potency [18] 2350 nM | Potency [10] 105 nM | Potency [11] 93.5 nM | Potency [12] 2640 nM | Potency [13] 9350 nM | Potency [14] 2350 nM | Potency [19] 11800 nM | Potency [15] 66.2 nM | Potency [16] 118 nM
-0.708: Z-AUC ([17]; measured here: PEO4 Z-AUC)
-0.266: Z-AUC [17, 21]
inactive: Potency [2] | Z-AUC [17] -0.375

COc1cc2c(Oc3ccc(NC(=O)C4(C(=O)Nc5ccc(F)cc5)CC4)cc3F)ccnc2cc1OCCCN1CCOCC1
-0.374: Z-AUC ([17]; measured here: PEO4 Z-AUC)
active: Potency [1] 4180 nM | Potency [2] 2960 nM | Potency [3] 10500 nM | Potency [4] 264 nM | Potency [5] 5900 nM | Potency [6] 4180 nM | Potency [7] 20900 nM | Potency [8] 20900 nM | Potency [9] 5260 nM | Potency [18] 9350 nM | Potency [10] 3720 nM | Potency [11] 3320 nM | Potency [13] 10500 nM | Potency [14] 13200 nM | Potency [19] 4180 nM | Potency [15] 1180 nM | Potency [16] 3320 nM
-0.246: Z-AUC [17, 21]
inactive: Z-AUC [17] -0.782

O=C(C=Cc1cccc(S(=O)(=O)Nc2ccccc2)c1)NO
active: Potency [1] 3820 nM | Potency [2] 855 nM | Potency [3] 1360 nM | Potency [4] 2150 nM | Potency [5] 1210 nM | Potency [6] 1910 nM | Potency [7] 4290 nM | Potency [8] 2700 nM | Potency [9] 4810 nM | Potency [18] 2410 nM | Potency [10] 855 nM | Potency [11] 1080 nM | Potency [12] 3820 nM | Potency [13] 2410 nM | Potency [14] 3400 nM | Potency [15] 1210 nM | Potency [16] 1360 nM
